Active and inactive are the calls of the source.
What was measured:
Albumin (Bos taurus) = Albumin (Bos taurus) (UniProt P02769); assay: bovine serum albumin binders on microarray, profiling panel, artefact control for SMM control protein annotation, biochemical, small-molecule microarray, Alexa647 label, 635/667 nm fluorescence (AID 1118); details: BSA-A647 binding, fluorescence 635 nm, higher = more signal;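 also: score merges 667 nm emission intensity and signal-to-noise per printed compound spot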
Albumin (Bos taurus), sequence (P02769 whole entry, looked up): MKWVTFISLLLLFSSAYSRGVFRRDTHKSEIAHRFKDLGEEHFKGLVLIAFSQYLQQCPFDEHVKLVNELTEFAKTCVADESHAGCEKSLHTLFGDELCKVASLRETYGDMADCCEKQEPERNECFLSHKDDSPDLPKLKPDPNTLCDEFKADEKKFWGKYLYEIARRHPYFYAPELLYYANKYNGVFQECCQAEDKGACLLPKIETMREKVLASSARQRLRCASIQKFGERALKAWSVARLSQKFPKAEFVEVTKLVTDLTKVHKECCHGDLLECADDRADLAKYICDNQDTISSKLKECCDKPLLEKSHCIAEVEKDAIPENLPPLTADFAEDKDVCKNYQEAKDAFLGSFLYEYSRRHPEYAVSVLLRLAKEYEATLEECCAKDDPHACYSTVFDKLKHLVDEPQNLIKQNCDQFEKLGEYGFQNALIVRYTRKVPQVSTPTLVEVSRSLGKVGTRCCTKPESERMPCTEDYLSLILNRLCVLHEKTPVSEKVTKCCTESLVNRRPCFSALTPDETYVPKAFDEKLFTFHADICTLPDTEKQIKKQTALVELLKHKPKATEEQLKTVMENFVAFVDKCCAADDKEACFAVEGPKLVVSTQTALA

[1] = small-molecule microarray binders of probe aXIP, primary screen, biochemical, NeuroSMM set, 635/667 nm fluorescence (AID 1119); details: higher = more signal, called active from +8 up or from −8 down;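 also: probe is the protein aXip251-270 applied at 1 µg/mL to compound-printed slides; binding of probe to printed compounds measured as 667 nm fluorescence plus signal to noise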
[2] = small-molecule binders of probe aNOTCH3, primary screen, biochemical, small-molecule microarray, 635/667 nm fluorescence (AID 1120); details: higher = more signal;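 also: probe is a biotin-tagged antibody raised against NOTCH3 rather than NOTCH3 protein; score merges spot fluorescence near 667 nm with spot signal to noise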
[3] = small-molecule binders of probe aNOTCH2, primary screen, biochemical, small-molecule microarray, 635/667 nm fluorescence (AID 1121); details: higher = more signal;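 also: score merges feature fluorescence read at 667 nm with its signal to noise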
[4] = target: Carbonic anhydrase 2 (Homo sapiens) (UniProt P00918); assay: CAII small-molecule binders, profiling panel, biochemical, small-molecule microarray, Alexa647-labelled CAII (AID 1122); details: CAII-A647 binding fluorescence, higher = more signal
[5] = COS7 lysate on small-molecule microarray, probe aHis, 635 nm (AID 1123); details: COS7 cell lysate, fluorescence, higher = more signal;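 also: z-score combines 667nm fluorescence intensity with signal-to-noise per printed compound spot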
[6] = compound binding in COS7 lysate, probe aLAP1, primary screen, cell lysate, small-molecule microarray (AID 1124); details: probe aLAP1, fluorescence, higher = more signal;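 also: lysate comes from COS7 cells expressing LAP1 and is applied at 0.3 µg/mL; score merges spot fluorescence near 667 nm with signal-to-noise over triplicate slides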
Sam68 (KHDRBS1) = assay: Sam68 small-molecule binders, primary screen, biochemical, small-molecule microarray, 635 nm fluorescence (AID 1125); details: small-molecule microarray binding, higher = more signal;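 also: score merges 667 nm channel intensity with signal to noise over triplicate slides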
[7] = tested on: Chordin-like protein 2 (CHRDL2); assay: CHRDL2 small-molecule binders, primary screen, biochemical, small-molecule microarray, 635 nm fluorescence (AID 1126); details: small-molecule microarray binding, fluorescence 635 nm; higher = more signal;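 also: printed compound slides probed with Chrdl2 protein at 4 µg/mL for 1 h at 4 C; score merges 667 nm emission intensity with signal to noise over three replicate slides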
[8] = target: Concanavalin-A (Canavalia ensiformis) (UniProt P02866); assay: ConA small-molecule binders, primary screen, artefact control for SMM control protein annotation, biochemical, small-molecule microarray, Alexa647 label, 635 nm (AID 1127); details: ConA-A647 binding fluorescence, higher = more signal;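 also: z combines 667 nm emission intensity with signal-to-noise across three replicate slides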
Concanavalin-A (Canavalia ensiformis), sequence (P02866 whole entry, looked up): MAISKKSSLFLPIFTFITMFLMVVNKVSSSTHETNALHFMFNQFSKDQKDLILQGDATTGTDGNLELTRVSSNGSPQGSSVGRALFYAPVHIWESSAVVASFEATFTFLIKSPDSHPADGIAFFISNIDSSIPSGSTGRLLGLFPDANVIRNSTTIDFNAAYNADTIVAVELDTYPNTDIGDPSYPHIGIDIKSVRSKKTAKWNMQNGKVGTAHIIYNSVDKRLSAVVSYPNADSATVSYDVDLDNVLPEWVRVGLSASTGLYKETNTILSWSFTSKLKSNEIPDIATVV

[9] = anti-His antibody binders, primary screen, artefact control for SMM control protein annotation, biochemical, small-molecule microarray, 635 nm fluorescence (AID 1128); details: anti-His Alexa647 antibody binding, higher = more signal;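 also: score merges feature fluorescence with signal-to-noise for each printed compound spot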
[10] = tested on: Human papillomavirus type 1a E7 protein (residues 1-88); assay: HPV1a E7 small-molecule binders, primary screen, biochemical, small-molecule microarray, residues 1-88, 635 nm (AID 1129); details: small-molecule microarray binding, fluorescence 635 nm; higher = more signal
[11] = target: Focal adhesion kinase 1 (Homo sapiens) (UniProt Q05397); assay: small-molecule microarray binders of FAK, primary screen, biochemical, 635/667 nm fluorescence, BSA, DTT (AID 1130); details: PTK2 binding, 635 nm fluorescence, higher = more signal;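 also: composite of spot emission at 667 nm and signal to noise over triplicate slides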
Focal adhesion kinase 1 (Homo sapiens), sequence (Q05397 whole entry, looked up): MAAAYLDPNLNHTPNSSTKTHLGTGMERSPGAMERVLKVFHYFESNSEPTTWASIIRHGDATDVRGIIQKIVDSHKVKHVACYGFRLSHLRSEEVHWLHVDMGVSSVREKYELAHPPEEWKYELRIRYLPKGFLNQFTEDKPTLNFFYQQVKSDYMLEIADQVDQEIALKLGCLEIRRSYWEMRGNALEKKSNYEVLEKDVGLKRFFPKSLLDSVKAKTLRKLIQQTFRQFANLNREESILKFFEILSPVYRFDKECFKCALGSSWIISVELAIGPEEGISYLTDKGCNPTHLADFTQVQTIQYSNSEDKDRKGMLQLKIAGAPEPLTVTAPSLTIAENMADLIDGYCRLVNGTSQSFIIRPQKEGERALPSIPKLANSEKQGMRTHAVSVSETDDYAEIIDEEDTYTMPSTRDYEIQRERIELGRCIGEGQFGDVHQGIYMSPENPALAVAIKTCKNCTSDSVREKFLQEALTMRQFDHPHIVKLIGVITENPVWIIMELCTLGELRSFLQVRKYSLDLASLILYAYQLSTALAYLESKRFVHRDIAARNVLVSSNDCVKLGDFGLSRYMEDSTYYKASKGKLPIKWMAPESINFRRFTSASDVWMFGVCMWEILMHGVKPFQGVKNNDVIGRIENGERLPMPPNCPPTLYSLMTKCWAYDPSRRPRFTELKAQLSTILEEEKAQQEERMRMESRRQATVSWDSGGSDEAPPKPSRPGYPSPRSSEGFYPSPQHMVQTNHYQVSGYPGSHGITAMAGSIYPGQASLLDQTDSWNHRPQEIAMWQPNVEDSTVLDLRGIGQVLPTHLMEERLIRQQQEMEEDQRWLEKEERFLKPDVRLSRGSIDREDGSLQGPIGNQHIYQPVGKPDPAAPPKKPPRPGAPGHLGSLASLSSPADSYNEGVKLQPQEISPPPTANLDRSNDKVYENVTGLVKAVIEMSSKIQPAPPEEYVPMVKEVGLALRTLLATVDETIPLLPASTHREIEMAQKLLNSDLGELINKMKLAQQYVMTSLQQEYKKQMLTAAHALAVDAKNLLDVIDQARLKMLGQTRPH

[12] = tested on: Fibrinogen (Alexa647-labelled); assay: fibrinogen binders on compound microarrays, profiling panel, artefact control for SMM control-protein annotation, biochemical, small-molecule microarray, 635/667 nm fluorescence (AID 1131); details: fibrinogen-A647 binding fluorescence, higher = more signal;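 also: z-score merges 667 nm fluorescence with per-spot signal-to-noise over triplicate slides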
[13] = target: Follistatin (Homo sapiens) (UniProt P19883); assay: follistatin binders on small-molecule microarrays, primary screen, biochemical, small-molecule microarray, 635/667 nm fluorescence (AID 1132); details: FST binding, 635 nm fluorescence, higher = more signal
Follistatin (Homo sapiens), sequence (P19883 whole entry, looked up): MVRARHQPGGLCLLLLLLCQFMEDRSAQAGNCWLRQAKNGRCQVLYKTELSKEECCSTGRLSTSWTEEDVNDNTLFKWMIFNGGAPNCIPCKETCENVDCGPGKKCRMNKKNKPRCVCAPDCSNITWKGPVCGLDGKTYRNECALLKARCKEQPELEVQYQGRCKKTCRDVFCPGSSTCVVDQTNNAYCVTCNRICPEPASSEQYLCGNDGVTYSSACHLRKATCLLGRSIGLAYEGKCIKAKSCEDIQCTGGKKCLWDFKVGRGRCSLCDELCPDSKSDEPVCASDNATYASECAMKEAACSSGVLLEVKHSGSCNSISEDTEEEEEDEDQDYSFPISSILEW

[14] = target: Fibroblast growth factor 2 (Homo sapiens) (UniProt P09038); assay: FGF2 binders on small-molecule microarrays, primary screen, biochemical, small-molecule microarray, 635/667 nm fluorescence (AID 1133); details: small-molecule microarray binding, FGF2, fluorescence 635/667; higher = more signal
Fibroblast growth factor 2 (Homo sapiens), sequence (P09038 whole entry, looked up): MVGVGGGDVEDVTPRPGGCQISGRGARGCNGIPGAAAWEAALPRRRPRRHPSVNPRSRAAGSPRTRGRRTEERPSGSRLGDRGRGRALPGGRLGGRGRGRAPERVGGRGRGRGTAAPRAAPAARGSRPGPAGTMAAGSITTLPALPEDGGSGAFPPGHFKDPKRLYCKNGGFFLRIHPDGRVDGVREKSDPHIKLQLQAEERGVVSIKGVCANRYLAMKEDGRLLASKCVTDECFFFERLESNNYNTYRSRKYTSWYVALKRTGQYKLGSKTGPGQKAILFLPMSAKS

[15] = mitochondrial membrane potential change in A549 cells, profiling panel, cell-based, JC-1 fluorescence, basal, 24 h, 100 nL (AID 1138); details: higher = more signal;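 also: A549 lung adenocarcinoma cells under basal conditions with no added stimulus; test concentration not given here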
Lefty1 = Lefty1 binders on small-molecule microarrays, primary screen, biochemical, small-molecule microarray, 635/667 nm fluorescence (AID 1139); details: small-molecule microarray binding, fluorescence 635/667; higher = more signal
[16] = tested on: wheat germ agglutinin (Triticum aestivum), Alexa647-labelled; assay: wheat germ agglutinin binders on compound microarrays, profiling panel, artefact control for SMM control-protein annotation, biochemical, small-molecule microarray, 635/667 nm fluorescence (AID 1140); details: WGA-A647 binding, 635 nm fluorescence, higher = more signal;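 also: score merges 667 nm feature emission with signal to noise over triplicate slides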
[17] = target: Luciferin 4-monooxygenase (Photinus pyralis) (UniProt P08659); assay: firefly luciferase enzyme inhibitors, primary screen, biochemical, luminescence, purified enzyme, 2006 set (AID 1141); details: SteadyGlo luminescence, 30 min, higher = more signal, called active from +8 up or from −8 down;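 also: cell-free assay with purified firefly luciferase at 100 ng per well in PBS; test concentration not given here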
Luciferin 4-monooxygenase (Photinus pyralis), sequence (P08659 whole entry, looked up): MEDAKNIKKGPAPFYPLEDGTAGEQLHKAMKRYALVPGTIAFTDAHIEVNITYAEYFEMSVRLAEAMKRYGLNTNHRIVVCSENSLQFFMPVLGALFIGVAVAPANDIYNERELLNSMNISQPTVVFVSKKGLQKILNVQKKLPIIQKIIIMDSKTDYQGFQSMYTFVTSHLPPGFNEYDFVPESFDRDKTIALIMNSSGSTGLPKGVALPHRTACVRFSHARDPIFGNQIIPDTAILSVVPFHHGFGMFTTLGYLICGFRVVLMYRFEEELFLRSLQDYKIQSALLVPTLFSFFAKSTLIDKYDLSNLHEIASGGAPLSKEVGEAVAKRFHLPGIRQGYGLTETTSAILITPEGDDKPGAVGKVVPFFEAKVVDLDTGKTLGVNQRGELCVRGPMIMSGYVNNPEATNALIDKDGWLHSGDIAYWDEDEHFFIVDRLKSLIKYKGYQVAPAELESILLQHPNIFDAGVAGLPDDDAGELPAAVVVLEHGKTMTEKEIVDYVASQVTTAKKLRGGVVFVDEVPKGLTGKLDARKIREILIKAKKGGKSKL

Row | SMILES | composite z-score (Albumin (Bos taurus)) | composite Z-score [1] | composite z-score [2] | composite z-score [3] | composite z-score [4] | composite z-score [5] | composite z-score [6] | composite z-score (Sam68 (KHDRBS1)) | composite z-score [7] | composite z-score [8] | composite z-score [9] | composite z-score [10] | composite z-score [11] | composite z-score [12] | composite z-score [13] | composite z-score [14] | z-score [15] | composite z-score (Lefty1) | composite z-score [16] | z-score [17]
1 | [N-]=[N+]=Nc1ccccc1[C@@H]1OC(c2ccc(OCCCO)cc2)=N[C@]1(CCS(=O)(=O)c1ccccc1)C(=O)NCc1ccccc1 | 0.976 | 1.08 (inactive) | 0.752 | 0.38 | 0.749 | 2.86 | 0.48 | 1.29 | -0.612 | 1.11 | 1.13 | 0.742 | 1.03 | 0.982 | 1.3 | 1.06 | 0.27 | -0.141 | 1.2 | -11.9 (active)
2 | Cc1cc(C)c(C(O)C2C=CC3C(=O)N(c4ccccc4)C(=O)C3N2Nc2ccccc2)c(C)c1 (stereo not given) | 0.767 | 0.0805 (inactive) | 0.236 | 0.294 | 0.781 | 2.13 | 0.0109 | 1.3 | -0.194 | 1.18 | 2.11 | 1.22 | 0.638 | 1.03 | 0.784 | 0.0968 | 0.384 | 0.366 | 1.43 | -0.584 (inactive)
3 | CCOC(=O)C1=CC[C@@H](c2cccc(Br)c2)N(S(=O)(=O)c2ccc(C)cc2)[C@H]1c1ccc([N+](=O)[O-])cc1 | 0.861 | 0.338 (inactive) | 0.0116 | -0.0856 | 0.586 | 2.45 | 0.885 | 1.08 | 0.625 | 1 | 0.822 | 1.22 | 0.359 | 1.01 | 0.782 | 0.873 | 1.99 | 0.726 | 0.743 | 1.96 (inactive)
4 | COC(=O)[C@@]1(Cc2ccc(OC)cc2)[C@H]2c3cc(C(=O)N4CCCC4)n(CCF)c3C[C@H]2CN1C(=O)c1ccccc1 | 0.978 | 0.573 (inactive) | 1.97 | 1.15 | 0.755 | 3.15 | 0.478 | 0.757 | -0.258 | 0.99 | 2.31 | 1.17 | 0.896 | 1.04 | 0.411 | -0.0251 | -1.32 | -0.3 | 1.06 | 1.49 (inactive)
5 | C[N+](C)(C)CCCC[C@@H]1NC(=O)[C@H]2C[C@@H](C(=O)NCCCCCCN)[C@@H](c3cccc(OCCO)c3)N2C1=O | 0.149 | 0.514 (inactive) | 0.536 | 0.198 | 0.752 | 2.07 | 1.04 | 1.3 | 0.886 | 0.936 | 0.711 | 1.21 | 0.209 | 0.704 | 1.4 | 1.51 | -0.798 | 1.67 | 1.13 | 0.815 (inactive)
6 | CC[C@@H]1[C@@H]2C3C(=O)N(CC)C(=O)C3CC(=O)[C@@H]2[C@H](c2ccc(C)cc2)N1S(=O)(=O)c1ccc(C)cc1 (stereo not given in full) | 0.701 | -0.304 (inactive) | 0.0077 | 0.131 | 0.749 | 2.61 | 1.64 | 1.34 | -0.337 | 0.876 | 0.189 | 1.2 | 0.381 | -0.826 | 0.573 | -0.415 | -0.0765 | 0.417 | 0.519 | 1.46 (inactive)
7 | CCCCC(O)C1C=CC2C(=O)N(Cc3ccccc3)C(=O)C2N1n1cnnc1 (stereo not given) | -0.0045 | 0.406 (inactive) | 0.0039 | -0.101 | 0.644 | 1.4 | 0.0713 | 1.01 | -0.0652 | 0.216 | 2.39 | 0.433 | 0.242 | 0.892 | 0.457 | -0.0025 | -0.721 | 0.289 | 0.652 | 1.48 (inactive)
8 | CCCC=C(CCC)[C@@H](NS(=O)(=O)c1ccccc1)c1ccc(C(F)(F)F)cc1 | 0.871 | 0.35 (inactive) | 0.23 | 0.277 | 0.578 | 2.65 | 0.17 | 1.32 | 0.24 | 1.09 | 0.438 | 1.21 | 1.03 | 0.979 | 0.831 | -0.0779 | -1.64 | 0.219 | 0.72 | 2.08 (inactive)
9 | COc1ccc([Si](C)(C)[C@@H]2[C@@H](CC(=O)N(CCO)Cc3ccccc3)O[C@]3(C(=O)N(C)c4c(Br)cc(C)cc43)[C@H]2C)cc1 | 0.597 | 0.0128 (inactive) | -0.0918 | -0.124 | 0.154 | 0.741 | 0.231 | 0.649 | 1.4 | -0.126 | 0.926 | 0.304 | 0.19 | -0.537 | 1.08 | 0.957 | -1.33 | 1.17 | 0.114 | -0.314 (inactive)
10 | C=CC[C@]1(C(=O)NCC(O)CO)N=C(c2ccc(OCCCO)cc2)O[C@H]1c1ccccc1N=[N+]=[N-] (stereo not given in full) | 0.933 | 0.171 (inactive) | 0.0876 | 0.132 | 0.766 | 2.78 | 1.41 | 0.645 | -0.451 | -0.0308 | 2.28 | 0.653 | 0.302 | 0.66 | 1.1 | 0.264 | -0.152 | -0.661 | 0.986 | -6.91 (inactive)
11 | COCCCNC(=O)[C@@H]1c2ccccc2C(=O)N(Cc2cc(F)cc(C(F)(F)F)c2)[C@H]1c1ccc(CO)cc1 | -0.146 | 0.147 (inactive) | -0.388 | -0.0826 | 0.761 | -0.838 | -0.438 | -1.24 | -1.24 | -0.265 | -0.669 | -1.06 | -0.751 | -1.81 | -0.252 | -0.94 | 0.261 | -0.584 | 0.373 | -0.646 (inactive)
